# This is a sample that favours compounds with a hit; in the whole collection about 4.1% have one here.
# MBD2 inh: MBD2-methylated oligo binding inhibition. Q9UBB5. TR-FRET, MBD2 binding to methylated oligonucleotide. inhibition, % at 4.4 µM. actives 0.31% (n = 370,000); in the data active = inhibition above about 13%
# rCAG binder: binds r(CAG) RNA repeats. inhibition, % at 3 µM. r(CAG) RNA repeat, TO-PRO-1 dye displacement fluorescence. actives 1.3% (n = 370,000);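 active = inhibition above the plate cutoff, the mean of all test compounds on that plate plus 3 SD, cut at about 35% in these data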;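 note: higher means more dye released from RNA so lower well fluorescence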
# PRMT1 FP inh: PRMT1 (human) inhibition, primary screen | inhibition, % at 2.79 µM | recombinant PRMT1, activity-based probe fluorescence polarization | actives 1.3% (n = 370,000) | Q99873;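 active = inhibition above about 21% made by adding two undisclosed values, limit read from the data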
# ABHD5 PLIN5 PPI: inhibitors of human ABHD5-perilipin-5 interaction; Q00G26+Q8WTS1; Split G. princeps luciferase complementation, luminescence, 4 h; inhibition, % at 4 µM; actives 0.78% (n = 360,000); AID 602281;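 active = inhibition above the mean inhibition across every tested compound plus 3 SD, cut at about 22% in these data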
# LEDGF integ inh: blocks HIV-1 LEDGF/p75-dependent DNA integration; AID 743269; actives 0.64% (n = 370,000); inhibition, % at 3.7 µM; TR-FRET IN-LEDGF/p75 DNA integration, Eu/Cy5;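 active = inhibition above the screen-wide mean plus 3 SD, cut at about 13% in these data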;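 note: signal is the Cy5 over europium emission ratio at 671 and 618 nm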
# UHRF1 MBD2 ctr: UHRF1 methyl-DNA binding inhibition. Q96T88. UHRF1 binding to methylated oligo, TR-FRET. inhibition, % at 4.4 µM. actives 0.75% (n = 370,000). AID 687016; in the data active = inhibition above about 21%;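 note: UHRF1 SRA domain binding a hemimethylated CpG hairpin DNA probe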
# Target sequence (Q96T88 whole entry, looked up, the tested form may be a part): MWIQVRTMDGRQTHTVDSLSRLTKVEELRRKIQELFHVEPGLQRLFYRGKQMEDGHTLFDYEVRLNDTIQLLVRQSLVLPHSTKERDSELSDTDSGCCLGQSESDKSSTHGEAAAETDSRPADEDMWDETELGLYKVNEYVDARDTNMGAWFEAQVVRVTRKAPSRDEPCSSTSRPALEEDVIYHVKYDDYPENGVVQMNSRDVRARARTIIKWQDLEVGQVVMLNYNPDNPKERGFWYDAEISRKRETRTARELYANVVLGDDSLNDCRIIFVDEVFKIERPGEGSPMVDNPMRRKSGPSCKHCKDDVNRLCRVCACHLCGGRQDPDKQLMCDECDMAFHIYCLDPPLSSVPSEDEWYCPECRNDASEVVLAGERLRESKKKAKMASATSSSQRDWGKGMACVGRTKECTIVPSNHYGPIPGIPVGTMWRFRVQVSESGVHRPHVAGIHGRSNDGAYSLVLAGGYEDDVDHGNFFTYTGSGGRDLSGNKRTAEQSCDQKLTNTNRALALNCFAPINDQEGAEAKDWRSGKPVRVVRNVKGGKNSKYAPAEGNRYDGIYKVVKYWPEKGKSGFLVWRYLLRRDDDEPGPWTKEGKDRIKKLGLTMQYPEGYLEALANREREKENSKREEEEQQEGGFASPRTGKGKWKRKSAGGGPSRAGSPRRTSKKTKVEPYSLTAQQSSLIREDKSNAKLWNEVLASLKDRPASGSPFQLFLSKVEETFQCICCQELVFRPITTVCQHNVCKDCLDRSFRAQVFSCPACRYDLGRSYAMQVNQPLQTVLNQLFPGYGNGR
# Hits are given with their value; 0 = inactive; - = no result shown.
SMILES,MBD2 inh,rCAG binder,PRMT1 FP inh,ABHD5 PLIN5 PPI,LEDGF integ inh,UHRF1 MBD2 ctr
O=C(CNc1ccc2ccccc2c1)N/N=C/c1ccncc1,0,0,21.6,0,0,0
COc1ccccc1NC(=O)O[C@@H]1CC[C@@]23CCCN2C(=O)CCC[C@H]3C1,0,-,0,-,0,0
Nc1sc2c(c1C(=O)NC1CCS(=O)(=O)C1)CCCC2 (configuration not stated),0,0,23,0,0,0
COC(=O)[C@]12C[C@H](CC(=O)NCCC(C)C)C(=O)N(Cc3ccc4c(c3)OCO4)C1=C[C@H](C(C)(C)C)O[C@@H]2C,0,0,0,-,0,0
CCCOc1ccc(N)cc1N,0,0,0,0,38,0
C[C@@H]1CN(c2ccc(N3CCN(C(=O)OC(C)(C)C)C[C@@H]3C)cc2C#N)CCN1Cc1ccccc1,0,0,0,-,0,0
Cc1ccc(CN2CC=CS2(=O)=O)cc1,0,0,0,-,0,0
Cc1ccc(Cc2c(-c3ccccc3)nc3ccc(Br)cn23)cc1,0,0,0,0,0,21.6
c1ccc(CN2CCN(c3nc(-c4ccccc4)nc4ccccc34)CC2)cc1,0,0,0,0,0,21
O=C(COc1cccnc1[N+](=O)[O-])N1CCN(C(=O)c2ccco2)CC1,0,0,0,0,0,25.2
Cc1cccc(NC(=O)C(C)OC(=O)c2ccccc2NS(=O)(=O)c2cc(C)c(C)c([N+](=O)[O-])c2)c1 (configuration not stated),0,0,0,0,0,0
CN(CC(=O)Nc1cccc(F)c1)C(=O)c1cn(-c2ccccc2)nc1-c1ccccc1,0,0,0,0,0,24
COC(=O)C1CN(Cc2ccccc2)CCS(=O)(=O)N1Cc1cn(Cc2cccc(Cl)c2)nn1 (configuration not stated),0,0,0,-,0,0
CCN(C[C@H]1N[C@@](Cc2ccccc2)(C(=O)OC)[C@H]2C(=O)N(C)C(=O)[C@@H]12)S(=O)(=O)c1ccc(OC(F)(F)F)cc1,0,0,0,0,0,21
c1ccc(-c2cccc(CNc3nc(-c4ccccn4)nnc3-c3ccccc3)c2)cc1,0,-,0,-,0,0
Nc1sc2c(c1C(=O)NCCc1ccccc1)CCCC2,0,0,36,0,0,0
O=[N+]([O-])c1ccc2c(c1)ncn2CCc1ccccc1,0,0,0,0,0,26
Cc1cccc(C(=O)N[C@H](C(=O)Nc2ccc(S(=O)(=O)NC3=NCCCCC3)cc2)C(C)C)c1,0,0,0,0,0,0
COc1ccccc1C=C(C(=O)c1ccccc1)c1ccccc1,0,0,0,0,0,0
COc1cc(/C=C/C(=O)c2ccc(NS(=O)(=O)c3ccc(C)cc3)cc2)cc(OC)c1O,0,47,0,38,0,0
COCCN1Cc2cc(C(=O)OC)c3c(c2C1=O)c1ccccc1n3S(=O)(=O)c1ccc(OC)cc1,0,0,0,-,0,0
O=c1[nH]c(-c2ccccc2)cn1C1CCN(Cc2ccc(-c3nc4ccc(Br)cc4nc3-c3ccccc3)cc2)CC1,0,0,0,-,0,0
O=c1c2ccccc2sn1-c1ccc(F)cc1,0,0,84.4,70.9,0,0
CC(C)C[C@H]1COc2cccc(NCCO)c2S(=O)(=O)N1,0,0,0,-,0,0
C/C(=C/c1oc2ccc(O)cc2c1[N+](=O)[O-])N(C)C,0,0,24.2,0,0,0
SMILES,MBD2 inh,rCAG binder,PRMT1 FP inh,ABHD5 PLIN5 PPI,LEDGF integ inh,UHRF1 MBD2 ctr
Cc1ccc(S(=O)(=O)CCCS(=O)(=O)c2ccc(C)cc2)cc1,0,0,0,0,0,0
Cc1ccc(-c2csc(=S)[nH]2)cc1,0,0,22.4,0,0,0
CCCCNC[C@@]12CO[C@H](c3ccc(Cl)cc3)N1[C@@H](c1ccc(Cl)cc1)SC2,0,0,0,-,0,0
COC(=O)CNC(c1ccccc1)c1cc(C)ccc1NS(=O)(=O)c1ccc(C)cc1 (configuration not stated),0,0,0,0,0,0
Cc1cc(C)c(C)c(S(=O)(=O)N2CCN(C)CC2)c1C,0,0,0,0,0,39
Cc1ccc(OCC(=O)NC2=NCCS2)cc1,0,0,0,0,0,0
NC(=O)C[n+]1ccc(/C=N/O)cc1,0,0,0,0,0,26
C[C@@]12CCC=C[C@H]1[C@H](c1ccc3ccccc3c1)N(Cc1ccccc1)C2=O,0,0,0,0,0,38.5
CCCCNC(=O)C[C@H]1C[C@@]2(C(=O)OC)C(=C[C@H](C(C)C)O[C@@H]2C2CC2)N(Cc2ccc(Cl)cc2Cl)C1=O,0,0,0,-,0,0
CCOC(=O)/C=C/C(=O)Nc1ccc(S(=O)(=O)Nc2cc(C)on2)cc1,0,0,0,0,0,0
CCC[C@H]1[C@@H](OC(=O)NCc2ccco2)CC[C@@]23CCCN2C(=O)CCC[C@@H]13,0,-,0,-,0,0
Cc1cnc(C)c(Nc2nc(C(N)Cc3ccc(Cl)cc3)cs2)n1 (configuration not stated),0,0,25,0,0,0
NC(=O)C1CCN(c2ncc(Br)s2)CC1,0,-,22,-,0,0
CNC(=O)COC(=O)c1cc(SC)ccc1Cl,0,0,0,0,0,26.4
C/C(CC(=O)NC1CCCC1)=N\NC(=O)Cc1cccs1,0,0,0,63,0,0
O=C(Nc1scc(-c2ccccc2)c1C(=O)O)c1ccccc1F,0,0,0,0,0,0
